A selection: hits, their analogues and other compounds. The true share with any hit is near 5.4%.
Lassa entry inh: inhibitors of Lassa virus binding or cell entry; Lassa virus pseudotype entry inhibition, cell reporter; Potency, µM (titrated, usually from 37.9 µM), usual class: inhibitors; 1.2% of 300,000 active; AID 540256; calls by dose curve; tested in HEK293 cells; note: nearly all actives have a fitted effect of over 50% in size
Sm TGR inh: S. mansoni TGR enzyme inhibition; purified TGR, DTNB reduction, TNB absorbance 405 nm; Potency, µM (highest dose often 114 µM), most hits filed as inhibitors; 3% of 360,000 active; Q962Y6; AID 485364; active = well fitted inhibition curve with a large enough effect; inconclusive = small, poorly fitted or top-dose-only effect; inactive = no such curve, though single readings can be large or run the other way; note: nearly all actives have a fitted effect of over 60% in size
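Kinetic colorimetric format: TGR-catalysed, NADPH-driven DTNB reduction monitored via TNB absorbance. Enzyme dispensed at 20 nM; compound exposure 15 min at room temperature before reaction start.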
Vaccinia Venus: vaccinia inhibition (Venus reporter); Vaccinia virus Venus reporter expression, fluorescence; Potency, µM (titrated, usually from 36.5 µM), most hits filed as inhibitors; 0.46% of 330,000 active; calls by dose curve; tested in A549 cells; note: nearly all actives have a fitted effect of over 30% in size
MARV entry inh: inhibitors of Marburg virus binding or cell entry. Marburg virus pseudotyped entry inhibition, cell reporter. Potency, µM (titrated, usually from 37.8 µM), hits mostly inhibitors. 1.8% of 300,000 active. AID 540276; calls by dose curve; tested in HEK293 cells
VACV mCherry inh: vaccinia inhibition (mCherry reporter); Vaccinia virus mCherry reporter infection, fluorescence; Potency, µM (titrated, usually from 36.5 µM), usual class: inhibitors; 0.63% of 310,000 active; AID 720579; calls by dose curve; tested in A549 cells; note: nearly all actives have a fitted effect of over 35% in size
FMDV inh: foot and mouth disease virus antiviral activity; FMDV antiviral cell-based qHTS; Potency, µM (top dose mostly 57.9 µM), most hits filed as inhibitors; 1.2% of 410,000 active; AID 1159524; calls by dose curve; tested in HEK293T cells; note: read-out not given here; nearly all actives have a fitted effect of over 45% in size
Large screens that a line does not name were inactive.

CC(NC(=O)c1ccc(CS(=O)(=O)Cc2ccccc2F)o1)c1ccc2c(c1)OCCO2 (centres undefined)	Sm TGR inh 35µM (no result: VACV mCherry inh)
O=C(c1ccc2c(=O)n3c(nc2c1)CCCCC3)N1CCN(c2ccccc2)CC1	none
COc1ccc(N(C(=O)/C=C\C(=O)Nc2ccc(Cl)cc2)C(C(=O)NCc2ccco2)c2ccc(C)cc2)cc1 (centres undefined)	Lassa entry inh inconclusive, Sm TGR inh 7.94µM (no result: MARV entry inh)
Cc1csc(NC(=O)c2ccc3c(c2)OCO3)n1	Lassa entry inh 7.1µM, MARV entry inh inconclusive
Cc1ncc(C[n+]2csc(C)c2C)c(N)n1	Sm TGR inh 25.1µM
CCOc1ccc(CCNC(=O)COC(=O)/C=C/c2ccc(C)o2)cc1OCC	Sm TGR inh 50µM
CCOc1ccc(/C=C2\SC(=O)N(CCNC(=O)C3COc4ccccc4O3)C2=O)cc1OC (centres undefined)	Lassa entry inh inconclusive, Sm TGR inh 35µM, MARV entry inh inconclusive, FMDV inh inconclusive
C=CCn1c(SCN2C(=O)c3ccccc3C2=O)nc2ccc(Cl)cc2c1=O	FMDV inh 16µM
CC(=O)OCCCNc1cc(Sc2nc3ccccc3s2)c2nonc2c1[N+](=O)[O-]	Sm TGR inh 0.1µM, FMDV inh inconclusive
COc1ccc(NC(=O)c2cc(-c3ccccc3Cl)on2)cc1OC	none
CCOc1ccc(N(CC)S(=O)(=O)N2CCCC(C(=O)Nc3cc(Cl)ccc3C)C2)cc1 (centres undefined)	FMDV inh inconclusive (no result: MARV entry inh)
CC1=CC(Cc2ccc(C)cc2)C(=O)N=N1 (centres undefined)	none (no result: Lassa entry inh, Sm TGR inh, Vaccinia Venus, VACV mCherry inh, FMDV inh)
O=C(O)c1ccc(-n2[nH]c3c(c2=O)CCCC3)cc1	Lassa entry inh inconclusive, Sm TGR inh 35µM
C[C@H](NC(=O)OC(C)(C)C)c1nnc(SCc2c(F)cccc2Cl)o1	none
COc1ccc(-n2nc3c(c2NC(=O)CCl)CSC3)cc1	Lassa entry inh inconclusive, Sm TGR inh 8.9µM, MARV entry inh inconclusive, FMDV inh 32µM
O=C(CCCOc1ccccc1)N1CCN(C(=O)c2ccco2)CC1	MARV entry inh inconclusive (no result: Vaccinia Venus, VACV mCherry inh)
Cn1cccc1CC(=O)N/N=C/c1ccc(C(C)(C)C)cc1	Sm TGR inh inconclusive, MARV entry inh inconclusive
CCOC(=O)c1c(-c2ccco2)csc1NC(=O)COC(=O)c1cnccn1	Sm TGR inh 7.9µM
CC(CCN1CCCCc2nc(C)c(C)cc21)=NO[C@H](C)c1cn([C@@H]2COC[C@@H]2O)nn1	none (no result: Lassa entry inh, Sm TGR inh, Vaccinia Venus, VACV mCherry inh, FMDV inh)
CC(C)CC(=O)Nc1c2c(nn1-c1ccc(F)cc1)CS(=O)C2 (centres undefined)	none (no result: Lassa entry inh, Vaccinia Venus, MARV entry inh, VACV mCherry inh)
Cc1ccc(NC(=O)Cc2ccc(Cl)cc2)cc1S(=O)(=O)N1CCCCCC1	FMDV inh inconclusive (no result: Lassa entry inh, Vaccinia Venus, MARV entry inh, VACV mCherry inh)
CC(=O)c1cccc(NC(=O)CSc2nnc3ccc(-c4ccc(Br)cc4)nn23)c1	Vaccinia Venus inconclusive (no result: MARV entry inh)
O=C(Nc1nc(-c2ccccn2)cs1)c1ccccc1-n1cnnn1	VACV mCherry inh 1.3µM (no result: Lassa entry inh, MARV entry inh)
O=C(/C=C/c1ccc(-c2ccccc2[N+](=O)[O-])o1)c1ccco1	Sm TGR inh 35µM
